Screening results from PubChem.
DAX1 inh-1 – inhibitors of DAX1 repression of SF-1 activated StAR promoter. inhibition, % at 6.8 µM. 370,000 tested, 1.1% active. HEK293T StAR-luciferase reporter, SF-1/DAX-1 repression relief. AID 652010;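 active means inhibition above the mean over all tested compounds plus 3 SD, cut at about 3.6% in these data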;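 further: higher inhibition means more luminescence from relief of DAX-1 repression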
DAX1 inh-2 – NR0B1 (DAX1) inhibition; P51843; HEK293 Gal4-DAX1 luciferase reporter, luminescence; inhibition, % at 6.75 µM; 340,000 tested, 0.99% active; AID 504766;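 active means inhibition above the mean over all tested compounds plus 3 SD, cut at about 4.2% in these data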;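 further: inhibition shows as a rise in luminescence from relieved DAX1 repression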
Target sequence (P51843 207-470 limits assumed): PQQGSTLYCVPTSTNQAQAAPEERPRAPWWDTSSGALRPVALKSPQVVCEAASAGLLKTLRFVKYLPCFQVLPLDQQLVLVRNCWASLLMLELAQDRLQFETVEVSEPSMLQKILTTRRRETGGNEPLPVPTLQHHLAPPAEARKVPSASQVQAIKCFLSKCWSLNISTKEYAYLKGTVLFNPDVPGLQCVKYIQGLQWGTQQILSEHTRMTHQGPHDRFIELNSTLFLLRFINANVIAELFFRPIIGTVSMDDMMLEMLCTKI
hgDAF-12 ag – agonists of H. glycines DAF-12 nuclear receptor; activation, % at 6.8 µM; AID 687014; HEK293 GAL4-hgDAF12 UAS-luciferase reporter, agonist luminescence; normalized to butyrate control; 370,000 tested, 1.8% active;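 active means activation above a cutoff set at the mean of all screened compounds plus 3 SD, cut at about 10% in these data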
ssDAF12 agonist – activates DAF-12 receptor from parasite S. stercoralis | HEK293 ssDAF-12/GRIP1 lit1-tk-luc reporter, luminescence; % of 3 µM dafachronic acid response | activation, % at 6.8 µM | 370,000 tested, 1% active | AID 652126;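 active means activation above the mean over all tested compounds plus 3 SD, cut at about 0.9% in these data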
hcDAF-12 act – activators of H. contortus DAF-12 nuclear receptor. HEK293 hcDAF-12 lit1-tk-luc reporter, luminescence; 0% DMSO, 100% Δ7-dafachronic acid. activation, % at 6.8 µM. 370,000 tested, 1.4% active. AID 652067;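 active means activation above the mean of all tested compounds plus 3 SD, cut at about 5.5% in these data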
A number is an active result; i = inactive; nt = no result given. A selection: hits, their analogues and other compounds. The true share with any hit is near 4.1%.

SMILES	DAX1 inh-1	DAX1 inh-2	hgDAF-12 ag	ssDAF12 agonist	hcDAF-12 act
COc1ccc(Cn2ccc3ccc(-c4ccc5ccn(Cc6cccc(F)c6)c5c4)cc32)cc1	i	nt	i	i	i
C#CCNC(=O)C[C@H]1C[C@@]2(C(=O)OC)C(=C[C@H](COCc3ccccc3)O[C@@H]2C)N(Cc2ccc3c(c2)OCO3)C1=O	i	nt	i	i	i
CCCCCC(=O)OCc1ccc(C2=CC(=O)CC(C)(C)C2=O)cc1	4.2	i	i	i	i
C#CCN(Cc1cccc(F)c1)C(=O)c1nnc2c3cc(F)ccc3n(S(=O)(=O)c3ccc(OC)cc3)c2n1	i	nt	i	i	i
CC(C)(C)S(=O)N1C[C@H]2CC(=O)C(CCO)=C2[C@@H]1CCO (stereo partly specified)	i	nt	i	i	i
CCC1CCCCN1CCCNC(=O)Cn1c(=O)c2cccn2c2cccnc21 (stereo unspecified)	i	i	i	i	i
CCOc1ncccc1C(=O)OCC(=O)Nc1c(C)cc(C)cc1C	i	i	i	i	i
S=C(Nc1ccc2c(c1)OCO2)N1CCN(Cc2ccco2)CC1	i	i	11.2	i	i
C=CC(C)N1C(=O)S/C(=C\c2ccc(N3CCOCC3)cc2C)C1=O (stereo unspecified)	i	i	i	i	i
Cc1ccc2nc(NC(=O)c3ccccn3)sc2c1	i	i	i	i	i
Cc1ccccc1NC(=O)CSc1nc2ccccc2o1	i	i	11.0	i	i
C=CCN(CC=C)C(=S)NC(=O)/C=C/c1ccc(OC)cc1	i	i	i	1.4	i
C=CCSc1nncn1/N=C/c1ccc(OC)cc1	i	4.9	11	i	i
O=[N+]([O-])c1cc(S(=O)(=O)Nc2ccccc2)ccc1Nc1ccccc1	i	i	i	1.6	i
CCCCc1c(-c2ccccc2OC)ncn1Cc1cc(F)ccc1F	i	nt	i	i	i
Cc1ccc(C(=O)N/N=C/c2ccc3c(c2)OCO3)o1	i	i	i	1.0	5.9
CC(=O)NC1(c2ccccc2)CCN(c2cc(C)nc(-c3ccccc3)n2)CC1	i	i	i	7.3	i
COc1ccc(NC(=O)c2ccc3ccccc3c2OC)cc1	i	4.4	i	i	i
COc1ccc(OC)c(N)c1	i	5.1	i	i	i
O=[N+]([O-])c1ccc2c(c1)CCCO[C@]21O[C@H](CCO)C[C@H](O)[C@H]1O	i	nt	i	i	i
O=C(O)C1CCCCC1C(=O)N1CCCC1 (stereo unspecified)	i	i	i	1.5	i
CC[C@]1(c2ccc(C)cc2)C(=O)N(C(=O)OC(C)C)N1C(=O)OC(C)C	i	nt	i	i	i
O=C(Nc1ccc2c(c1)OCO2)c1cncc(Br)c1	i	i	11	i	i
COC(=O)[C@]12C[C@H](CC(=O)N3CCCC3)C(=O)N(Cc3cccc4ccccc34)C1=C[C@H](COCc1ccccc1)O[C@@H]2C	i	nt	i	i	i
CC(=O)c1cccc(NC(=O)c2cnn3c(C)cc(C)nc23)c1	nt	nt	i	i	i
SMILES	DAX1 inh-1	DAX1 inh-2	hgDAF-12 ag	ssDAF12 agonist	hcDAF-12 act
CN(Cc1cccc(Cl)c1Cl)C(=O)CCNC(=O)c1ccco1	4.1	i	i	i	i
COc1ccccc1C(=O)N1CCCC(c2nc(-c3cccs3)no2)C1 (stereo unspecified)	i	nt	i	i	i
O=C(CCCc1ccccc1)Nc1ccccc1[N+](=O)[O-]	i	5.0	i	i	i
CSc1ccccc1OCc1cc(C(=O)NCc2ccc(C)s2)no1	i	i	i	i	i
COCc1ccc(C(=O)N2CCCC(C(=O)c3ccc(SC)cc3)C2)s1 (stereo unspecified)	i	i	i	i	i
COC(=O)c1sccc1N/N=C/c1cccc(Oc2ccccc2)c1	i	i	11	i	i
Cc1cc(NS(=O)(=O)c2ccc(NS(=O)(=O)c3ccc(CC(C)C)cc3)cc2)nc(C)n1	i	5.8	i	i	i
O=C(N/N=C/c1ccc[nH]1)c1c[nH]c2ccccc12	i	i	i	i	i
O=S1(=O)CC2c3ccccc3CCN2CN1Cc1ccc(F)cc1 (stereo unspecified)	i	nt	i	i	i
CCS(=O)(=O)Nc1ccc2c(c1)C(=O)N(C)[C@@H]1CC[C@H](CC(=O)NCCCN3CCOCC3)O[C@H]1CO2	i	nt	i	i	i
CCOC(=O)c1cccnc1SCc1cc(=O)n2ccccc2n1	i	i	i	2.1	i
Cn1c2ccccc2c(=O)c2c(=O)n(-c3ccc(F)cc3)c(-c3cccs3)nc21	i	i	i	i	i
COc1cc(C(=O)Nc2ccc3c(c2)nc(C)n3C)cc(OC)c1OC	i	i	i	i	i
CCOc1ccc(NC(=O)c2ccncc2)cc1	i	i	i	i	i
Cc1c(NC(=O)C2CCCN(S(=O)(=O)c3ccc(Cl)s3)C2)c(=O)n(-c2ccccc2)n1C (stereo unspecified)	i	nt	i	i	i
Cn1ccnc1SCC(=O)c1ccc2ccccc2c1	i	i	13	i	i
Cc1ccc(S(=O)(=O)N2CCCc3nc(-c4ccccc4)ccc32)cc1	i	nt	i	i	i
Cc1ccccc1NC(=O)[C@H]1CC(=O)O[C@@H]1c1ccccc1	i	nt	i	i	i
COc1ccc(/C=C/c2nc3ccccc3n2C)cc1	i	i	i	i	i
COc1ccc(CCNC(=O)Cc2ccccc2)cc1OC	i	5.6	i	i	i
OC1CCN(Cc2cccc3ccccc23)CC1	i	5.0	i	i	i
Cc1cccc(C(=O)NNC2=C(C(=O)C(F)(F)F)CCC2)c1O	i	i	11.9	i	i
CCc1ccccc1NC(=O)c1cc(-c2cccc(O)c2)on1	i	i	11	i	i
O=C(COc1ccccc1)Nc1ccc(-c2nnc(-c3ccco3)o2)cc1	i	i	i	i	6.3
CCCCn1c(N)c(N(CC)C(=O)COc2ccc(C#N)cc2)c(=O)[nH]c1=O	i	i	i	1.3	i
SMILES	DAX1 inh-1	DAX1 inh-2	hgDAF-12 ag	ssDAF12 agonist	hcDAF-12 act
CN(C(=O)COC(=O)c1ccc2ccccc2n1)C1CCCCC1	i	i	i	2.1	i
COC(=O)c1ccc(-c2nc3cc(Cl)c(N)cc3s2)cc1	i	i	11	i	i
Cc1occc1C(=O)N/N=C/c1ccc(OCc2ccccc2)cc1	i	i	i	i	i
CC[C@@H](CCCc1ccc(OC)cc1)CCC(=O)N(c1ccccc1)c1ccccc1	i	nt	i	i	i
CC1=Nc2cc([N+](=O)[O-])ccc2NC(C)(C)C1	i	4.8	12	i	i
CC(=O)c1ccc(NC(=O)c2cc(Cl)sc2Cl)cc1	i	i	12	1.4	i
Cn1cccc1CC(=O)NN=C/C=C\c1ccco1	i	nt	i	i	i
COC(=O)c1cc(=O)n(Cc2cccs2)c(=Nc2ccccc2)s1	i	4.3	i	i	i
C(=N\Nc1nc(N2CCCCC2)nc(N2CCCCC2)n1)/c1c[nH]c2ccccc12	i	i	i	1.1	i
COc1cccc(CNC(=O)CNC(=O)N2CC(=O)Nc3ccccc32)c1	3.7	i	i	i	i
